Source: PubChem BioAssay (several laboratories)
Shown are actives, neighbours in structure and some others; about 4.6% of the full set was active somewhere.
SKKanGAS inh: blocks kanamycin growth of S. pyogenes SKKanGAS strain. inhibition, % at 7.5 µM. AID 1662. BacTiter-Glo, 6 h. 300,000 compounds, 1.3% hits;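 active = mean replicate score, as percent of positive control median, at least 50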;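 note: strain carries kanamycin resistance gene driven by streptokinase promoter and grows in 40 µg/ml kanamycin; loss of luminescence reflects streptokinase promoter inhibition or plain growth inhibition; 0% = median of DMSO wells and 100% = positive control at its reference dose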
NLRP3 yeast inh: blocks the NALP3 inflammasome reconstituted in yeast; inhibition, % at 10 µM; AID 2825; Yeast reconstituted NLRP3/ASC/caspase-1, beta-gal luminescence, 24 h; 330,000 compounds, 0.39% hits;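 active = inhibition of 50% or more; inactive = inhibition below 50%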;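 note: plate controls were induced DMSO wells for no effect and uninduced yeast grown without galactose for full effect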
tim23-1 inh: tim23-1 yeast growth inhibition | S. cerevisiae tim23-1 growth, BacTiter-Glo luminescence, 24 h | inhibition, % at 20 µM | 330,000 compounds, 1.3% hits;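 active = growth inhibition of the mutant yeast at or above 50%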;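 note: temperature-sensitive mutant grown at 25 °C; plate controls were DMSO-treated mutant yeast for no effect and medium wells lacking yeast for full effect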
TIM10 inh: inhibits growth of TIM10 yeast strain. S. cerevisiae TIM10 strain growth, BacTiter-Glo luminescence, 24 h. inhibition, % at 10 µM. 330,000 compounds, 1.4% hits. AID 463195;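 active = inhibition of 40% or more at the single tested concentration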;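 note: wild-type TIM10 isogenic control strain grown at permissive 25 °C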
tim10-1 inh: tim10-1 yeast growth inhibition; 330,000 compounds, 2.2% hits; inhibition, % at 20 µM; AID 463190; S. cerevisiae tim10-1 ts strain growth, BacTiter-Glo, 24 h;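 active = inhibition of at least 40%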;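 note: mutant grown at 25 °C; 0% = DMSO wells with yeast and 100% = wells holding no yeast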
tim10-1 conf: confirmation of tim10-1 mutant yeast growth inhibitors | 7,400 compounds, 56% hits | inhibition, % at 20 µM | S. cerevisiae tim10-1 ts strain growth, BacTiter-Glo, 24 h | shares compounds with tim10-1 inh | AID 463213;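 active = inhibition of yeast growth at or above a set limit in either of two repeat tests at 20 µM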;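 note: tim10-1 mutant grown at permissive 25 °C to find synthetic lethal compounds; 0% = DMSO yeast wells and 100% = medium wells without yeast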
An asterisk follows results filed as active.

Screening O=C(Nc1cccc(Cl)c1)N1N=CCC1c1ccccc1 (configuration not stated) returned SKKanGAS inh -13, NLRP3 yeast inh 15, tim23-1 inh 39, TIM10 inh 26, tim10-1 inh 48* and tim10-1 conf 47*.
Screening CCc1nnc(NC(=O)c2ccc(C)o2)s1 returned SKKanGAS inh 4, NLRP3 yeast inh -5, tim23-1 inh -3, TIM10 inh -4 and tim10-1 inh -17.
Screening Cc1cccc(-c2oc3ccccc3c2C#CCCO)c1 returned SKKanGAS inh 3, NLRP3 yeast inh 23, tim23-1 inh 31, TIM10 inh 30, tim10-1 inh 45* and tim10-1 conf 11.
COc1ccc(Nc2nc3ccccc3s2)cc1 was read as SKKanGAS inh 2, NLRP3 yeast inh 20, tim23-1 inh 25, TIM10 inh 4 and tim10-1 inh 27.
`CCOc1cccc(-c2cc(-c3n[nH]c(=S)n3CC)c3ccccc3n2)c1` gave SKKanGAS inh 13, NLRP3 yeast inh 33, tim23-1 inh 43, TIM10 inh 30, tim10-1 inh 53* and tim10-1 conf 26.
Screening CCOC(=O)c1ccc(NC(=O)c2c(NC(=O)CCC(=O)O)sc3c2CCCCC3)cc1 returned SKKanGAS inh 8, NLRP3 yeast inh 3, tim23-1 inh 26, TIM10 inh 28, tim10-1 inh 40* and tim10-1 conf 31*.
`Cc1ccccc1NC(=O)CSc1nc(N)c2c3c(sc2n1)CSC(C)(C)C3` gave SKKanGAS inh 19, NLRP3 yeast inh 4, tim23-1 inh 39, TIM10 inh 9, tim10-1 inh 43* and tim10-1 conf 33*.
`COc1ccccc1C1CCN(C(=O)c2ccccc2)CC1` gave SKKanGAS inh 8, NLRP3 yeast inh 5, tim23-1 inh 3, TIM10 inh 12 and tim10-1 inh 1.
`NC(=O)c1sc2nc3c(c(-c4ccco4)c2c1N)CCC3` gave SKKanGAS inh -2, NLRP3 yeast inh 9, tim23-1 inh 24, TIM10 inh 8 and tim10-1 inh 38.
Screening Cc1ccccc1CC(=O)Nc1cccnc1 returned SKKanGAS inh 0, NLRP3 yeast inh 16, tim23-1 inh 1, TIM10 inh 8 and tim10-1 inh 11.
COc1cc(/C=N/NC(=O)c2ccc([N+](=O)[O-])cc2Cl)cc(Br)c1O was read as SKKanGAS inh 9, NLRP3 yeast inh 12, tim23-1 inh 2, TIM10 inh -3 and tim10-1 inh -3.
For N#Cc1ccccc1OCC(=O)N(Cc1nnc(-c2ccccc2Cl)o1)C1CC1 the results were SKKanGAS inh -8, NLRP3 yeast inh -7, tim23-1 inh 5, TIM10 inh 10 and tim10-1 inh 20.
`COC(=O)c1ccc(NC(=S)NC(=O)c2c(-c3ccccc3)noc2C)cc1` gave SKKanGAS inh -4, NLRP3 yeast inh 13, tim23-1 inh 11, TIM10 inh 1 and tim10-1 inh 6.
COc1cc(/C=C(\C#N)c2nc3ccccc3s2)cc([N+](=O)[O-])c1O was read as SKKanGAS inh 23, NLRP3 yeast inh 10, tim23-1 inh 29, TIM10 inh 15, tim10-1 inh 46* and tim10-1 conf 29.
For Cc1ccc(NC(=O)c2cccc(OC(F)F)c2)c(OC(F)F)c1 the results were SKKanGAS inh -13, NLRP3 yeast inh 30, tim23-1 inh 30, TIM10 inh 16 and tim10-1 inh 32.
Cc1ccc2c(C)c(C(=O)N3CCN(c4ncccn4)CC3)oc2c1C was read as SKKanGAS inh 19, NLRP3 yeast inh 20, tim23-1 inh 39, TIM10 inh 25 and tim10-1 inh 28.
For O=C(N/N=C1\CCCc2ccccc21)c1ccc([N+](=O)[O-])cc1 the results were SKKanGAS inh 0, NLRP3 yeast inh -6, tim23-1 inh 25, TIM10 inh 22, tim10-1 inh 46* and tim10-1 conf 26.
Screening O=C(CC1C(=O)NCCN1Cc1cccc(Oc2ccccc2)c1)NCCc1cscn1 (configuration not stated) returned SKKanGAS inh -1, NLRP3 yeast inh -3, tim23-1 inh 20, TIM10 inh 16, tim10-1 inh 42* and tim10-1 conf 28.
